Compound activity as filed in PubChem BioAssay.
Hits are enriched below; roughly 19% of the tested compounds scored in any of these assays.
DT40 TDP1 CPT – DT40-hTDP1 cell growth loss with CPT; chicken DT40 Tdp1-/-;hTDP1 cells + 20 nM CPT, ATP luminescence, 48 h; Potency, µM (top dose mostly 46.2 µM), inactives show top-dose activity change, negative = growth inhibition, actives largely listed as inhibitors; actives 12% (n = 420,000); AID 686979; also: potency is read from the fitted curve at half-maximal effect; nearly all actives have a fitted effect of over 55% in size
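Chicken DT40 Tdp1-/- cells complemented with human TDP1, 400 cells/well, exposed to compounds plus 20 nM camptothecin for at least 48 h at 37 C; viability read as ATP content by CellTiter-Glo luminescence.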
ELG1 DNA repair – ELG1-dependent DNA repair inhibition; HEK293T ELG1-luciferase reporter, luminescence, 16 h; DNA damage induced by 5-fluorouridine; Potency, µM (series often up to 46.1 µM), inactives show at the top dose activity change, negative = inhibition, most hits filed as inhibitors; actives 2.3% (n = 330,000); AID 504467; also: potency is read from the fitted curve at half-maximal effect; nearly all actives have a fitted effect of over 55% in size
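DMSO vehicle served as the neutral condition. Each well held 2,000 cells given 5-fluorouridine plus compound; after 16 hr at 37 °C/5% CO2, ONE-Glo was added and luciferase measured 30 min later.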
HT1080 IDH1KD tx – HT-1080 IDH1 knockdown cell toxicity (counter line); Potency, µM (doses to about 46.1 µM), for inactives: at the top dose activity, negative = toxicity, hits mostly cytotoxic; actives 2% (n = 360,000); HT-1080 IDH1 knockdown viability, ATP luminescence, 48 h;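 also: potency is read from the fitted curve at half-maximal effect; 0% = DMSO wells and -100% = cell-free medium wells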
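CellTiter-Glo luminescence after 48 h compound exposure at 37 degrees C of IDH1-knockdown HT-1080 cells in 5% FBS RPMI. %Activity scaled between DMSO wells and cell-free media wells, with curves fitted and assigned curve classes.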
IL-1B inflam inh – inflammasome signaling inhibition, IL-1 beta readout | THP-1 LPS/ATP IL-1B secretion, AlphaLISA, 16 h; hits give low values | activity change, % at 57.5 µM | actives 4.7% (n = 360,000) | AID 743279; in the data active = activity change below about -50%; inconclusive = mostly about -30% to -49%
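Secreted IL-1B measured by AlphaLISA bead assay after 16 h compound exposure of THP-1 cells; compounds (final up to 57.5 uM) added 1 h before LPS (250 ng/mL) and ATP (1.25 mM) stimulation; lower signal means less secretion.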
HT1080NT lethal – kills 2HG-producing HT-1080-NT fibrosarcoma cells. Potency, µM (doses to about 46.1 µM), for inactives: at the highest dose activity, negative = less viability, usual class: cytotoxic. HT-1080-NT fibrosarcoma viability, CellTiter-Glo ATP luminescence, 48 h. actives 1.6% (n = 360,000);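 also: NT is the 2HG producing partner of a matched IDH1 knockdown line; potency is read from the fitted curve at half-maximal effect; 0% = DMSO-treated cells and -100% = media-only wells without cells; nearly all actives have a fitted effect of over 55% in size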
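Toxicity toward the 2HG-producing NT line was scored as %Activity, normalised to DMSO and no-cell wells, from CellTiter-Glo luminescence after 48 hours' treatment.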
DT40 TDP1 no CPT – qHTS for Inhibitors of human tyrosyl-DNA phosphodiesterase 1 (TDP1): qHTS in cells in absence of CPT | Potency, µM (top dose mostly 46.2 µM), for the others: at the highest dose activity change, negative = growth inhibition, hits mostly inhibitors | DT40 Tdp1-/- hTDP1 cells, no CPT, ATP luminescence, 48 h | actives 15% (n = 420,000); also: potency is read from the fitted curve at half-maximal effect; nearly all actives have a fitted effect of over 55% in size
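No-CPT arm: Tdp1-/-;hTDP1 DT40 cells (400/well) plus compounds, incubated ≥48 hr at 37 °C. Readout CellTiter-Glo luminescence.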
* marks the source's active call; other numbers are inactive results; u = inconclusive; x = not tested or not shown; [ ] = remark or other dose. Unless noted, calls follow the shape of the dose curve; as a rule, active = well fitted curve in the direction sought with a large enough effect; inconclusive = small, poorly fitted or top-dose-only effect, or another doubt; inactive = no such curve, though single readings can be large; an effect the other way counts as inactive or inconclusive. Unless noted, % is scaled to controls: 0 for no effect and ±100 for the full control effect.

SMILES | DT40 TDP1 CPT | ELG1 DNA repair | HT1080 IDH1KD tx | IL-1B inflam inh | HT1080NT lethal | DT40 TDP1 no CPT
CCOC(=O)c1c(C)[nH]c(C(=O)C(C)OC(=O)c2cccc(OCc3c(C)noc3C)c2)c1C (stereo not given) | 21µM* | u | u | u | -15% | 18µM*
O=S1(=O)C[C@H](N2CCCC2)[C@@H](COCc2ccccc2)N1 | 0% | x | u | -24 | 6% | -2%
CCCN(CCC)C(=O)c1cc2c(=O)[nH]c3ccc(C)cc3c2s1 | u | -18% | 1% | u | -2% | 16µM*
CN(C)c1ccc(-c2nnn(CC(=O)N3c4ccccc4CCc4ccccc43)n2)cc1 | u | 3% | 2% | -2 | 14% | 16µM*
c1ccc(-c2nnc(-c3ccccn3)nc2NC2CCCCC2)cc1 | 6.5µM* | 18µM* | u | 85 | u | 5.8µM*
CC1CCc2c(sc3nc(C(C)(C)C)nc(N4CCN(C(=O)CCl)CC4)c23)C1 (stereo not given) | 1.8µM* | u | 4.6µM* | -95* | 12µM* | 2.6µM*
Cc1cccc(C(=O)Nc2cc3c(cc2C)n(C)c(=O)n3C)c1 | -1% | x | x | x | x | -5%
CCCC(=O)N1CCCC(c2cc(C(=O)Nc3ccccc3)no2)C1 (stereo not given) | u | x | -28% | -4 | u | u
O=C(NCC1CC1)c1cc(-c2ccccc2)nn1CC1CC(c2cccnc2)=NO1 (stereo not given) | -17% | x | 3% | -1 | 29% | -2%
COc1ccccc1C(=O)NCC[N+](C)(C)C | 2% | x | 5% | 14 | 20% | -6%
Cc1ccc(S(=O)(=O)CCC(=O)OCC(=O)c2cc(C)ccc2C)cc1 | -8% | 6% | 1% | 11 | 3% | 8%
CCNC(=O)C1(C)CCCN1C(=O)c1cc(OC)c(OC)c(OC)c1 (stereo not given) | -1% | x | 12% | 30 | u | 2%
CCOC(=O)c1c(NC(=O)c2ccc(S(=O)(=O)N3CCOCC3)cc2)sc2c1CCN(C)C2 | -26% | -7% | 4% | -4 | -12% | u
CCc1nc2c(OCC(=O)c3ccc(Cl)cc3Cl)cccn2c1N(C)C(=O)COc1ccccc1 | u | x | u | -25 | u | u
COc1ccc(CN(CC(O)COCc2ccccc2)S(=O)(=O)c2ccccc2Br)cc1 (stereo not given) | u | u | -8% | u | -4% | -18%
Cc1ccc(Cc2c(-c3ccc(Cl)cc3)nc3cc(C)c(Br)c(C)n23)cc1 | u | x | -6% | 0 | -6% | -14%
CNc1nc(-c2ccc([N+](=O)[O-])cc2)cs1 | 2% | u | -5% | -29 | -1% | -15%
Cc1c(C)n(Cc2ccc(F)cc2)c2ccc(C(=O)N3CCN(c4ccc(F)cc4)CC3)cc12 | 21µM* | x | x | x | x | 23µM*
CCOC(=O)c1c(NC(C)=O)sc2c1CCN(Cc1ccccc1)C2 | u | 3% | -10% | 0 | 1% | u
CCCCOc1ccc(C(=O)N2CCN(CCc3ccccn3)CC2)cc1 | -20% | x | x | x | x | -23%
COc1cccc2c1ncc1c(-c3ccc(C)cc3)nn(-c3ccc(F)cc3)c12 | -3% | x | x | x | x | 2%
CC1CCN(CC(O)COCCC23CC4CC(CC(C4)C2)C3)CC1 (stereo not given) | 21µM* | u | u | u | u | 21µM*
Cc1cc2nc(-c3ccccc3)c(CC(C)(C)C)n2c(C)c1Br | 15µM* | x | -26% | 99 | -21% | 18µM*
COc1ccc(-n2cnc(N)c2C(=O)c2cccc([N+](=O)[O-])c2)cc1 | 16µM* | 16µM* | u | -3 | u | u
O=[N+]([O-])c1cc(S(=O)(=O)N2CCCCC2)ccc1NCc1cccc(Cl)c1 | -16% | 2% | u | -18 | -1% | 29µM*
SMILES | DT40 TDP1 CPT | ELG1 DNA repair | HT1080 IDH1KD tx | IL-1B inflam inh | HT1080NT lethal | DT40 TDP1 no CPT
Cc1ccccc1NC(=O)Cn1nnc(-c2ccc(N3CCOCC3)cc2)n1 | -17% | 21% | -20% | 15 | 0% | -13%
CCOc1ccccc1-c1cc(-c2n[nH]c(=S)n2CC)c2ccccc2n1 | u | u | 1% | 9 | -6% | 18µM*
Cc1nn2c(NCc3cccnc3)c3c(nc2c1-c1ccccc1)CCC3 | u | -30% | u | -76* | -18% | u
CCOc1ccc(OCCN2C(=O)c3ccccc3C2=O)cc1 | -4% | 8.2µM* | 16% | 0 | 11% | 3%
Cc1ccc(-n2[nH]c(C)c(/C=C3/C=Nc4ccccc43)c2=O)cc1C | -3% | u | -2% | 49 | -2% | 0%
CC(C)CCNC(=O)c1cnc2sc(N3CCCCCC3)nn2c1=O | 16µM* | x | x | x | x | 21µM*
COc1ccc(-c2nc(C(=O)Nc3cccc(C(C)=O)c3)nn2-c2ccccc2Cl)cc1 | 18µM* | x | x | x | x | 16µM*
COc1cccc(NC(=O)CN(C)C(=O)c2ccc(-c3ccc(Cl)cc3)o2)c1 | u | -15% | -19% | -24 | -10% | u
COc1ccc2c(c1)c(C(C)=O)c(C)n2C | 7% | -10% | 9% | -8 | 21% | u
CCN(CC)c1ccc(S(=O)(=O)N2CCOCC2)cc1NC(=O)C1CC1 | -3% | -1% | 6% | 0 | 14% | -13%
CC(=O)Nc1cc(-c2ccc(CO)cc2)cn2c(-c3ccc(F)c(Cl)c3)cnc12 | u | x | u | -28 | 33µM* | u
Cc1ccc(C(=O)N(C)Cc2ccc(N3CCOCC3)cc2)cc1S(=O)(=O)NCc1ccccc1 | u | 21µM* | -4% | -20 | -11% | -13%
COc1cn(CC(=O)Nc2ccc(C)cc2C)c(CN2CCCCC2)cc1=O | 13% | x | x | x | x | -13%
Cc1cc(CNC(=O)Cn2cc([N+](=O)[O-])cn2)c2ccccc2n1 | u | 14% | -18% | 32 | -27% | u
CC1(C)CC(=O)c2c(oc3c(Cl)cc(NS(=O)(=O)c4ccc(Cl)cc4)cc23)C1 | -26% | x | x | x | x | -27%
CC(=O)N1c2ccc(S(=O)(=O)NCC3CCC(C(=O)N4CCCC(C)C4)CC3)cc2CC1C (stereo not given) | 16µM* | -7% | -1% | -10 | 2% | u
